Assay outcomes deposited in PubChem BioAssay by National Center for Advancing Translational Sciences (NCATS).
HCMV antiviral = inhibitors of human cytomegalovirus | activity change, negative = inhibition, % at 57.5 µM | HFF cells, HCMV-luciferase reporter, 72 h; active compounds read low | 410,000 compounds, 4.5% hits; in the data active means activity change below about -60%; inconclusive means no clear call, values can overlap the other calls; inactive means above about -39%
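Cell-based, HFFs, 1000 cells/well, 16 h 37C; cpds in DMSO + HCMV-luc, MOI 1 PFU/cell; 72 h 37C; OneGlo luminescence after 5 min RT; norm. to buffer vs Salinomycin 10uM.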
Pf growth 96h = inhibits malaria parasite growth, 96 h | P. falciparum luciferase reporter growth, 96 h | Potency, µM (highest dose often 28.7 µM), most hits filed as inhibitors | 320,000 compounds, 6.9% hits | AID 504834
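Erythrocytes infected with luciferase-expressing P. falciparum were dispensed at 2% hematocrit and 0.05% parasitemia (final), then incubated with compounds 96 hours at 37 C in 5% CO2. Luminescence after detection reagent addition reported growth.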
Cycloheximide cs = counter-screen hit for Shiga toxin inhibitors, cycloheximide; max response, %; AID 2314; 300,000 compounds, 12% hits; cell reporter, cycloheximide protein synthesis inhibition counterscreen; in the data active means max response mostly above about 13%, no sharp cut-off; inactive means mostly below about 14%; further: read at 38.3 µM for the half of the compounds with a filed dose
Pf growth 48h = P. falciparum growth inhibition at 48 hours (one generation) | P. falciparum luciferase growth in erythrocytes, 48 h | Potency, µM (doses to about 28.7 µM), usual class: inhibitors | 310,000 compounds, 5.9% hits | AID 504832
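Read-out is firefly luciferase luminescence from an integrated reporter in P. falciparum, so falling signal marks reduced parasite growth. Infected erythrocytes were at 2% hematocrit and 0.1% parasitemia (final) in Albumax-supplemented RPMI 1640.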
Shiga inhibitor = Shiga toxin inhibition; inhibition, % at 38.7 µM; Vero cells, Shiga toxin protein synthesis inhibition reporter; 290,000 compounds, 9.2% hits; AID 2315; in the data active means inhibition mostly above about 28%, no sharp cut-off; inactive means mostly below about 43%
Of the large screens only hits and unclear results are named; the others gave an inactive call. Compounds with a hit are over-represented: about 20% of the library has one in this group of screens. Unless noted, the call rests on the fitted dose curve; in most records, active means well fitted inhibition curve with a large enough effect; inconclusive means small, poorly fitted or top-dose-only effect, or another doubt; inactive means no such curve, though single readings can be large or run the other way.

CCOc1ccc(-n2c(SCc3cc(=O)oc4cc(C)c(C(C)C)cc34)nnc2-c2cccnc2)cc1	HCMV antiviral -80, Pf growth 96h inconclusive, Pf growth 48h inconclusive
COc1cc(NC(=O)CSc2nc(=O)n(CCN3CCOCC3)c3c2CCC3)cc(OC)c1	none (no result: Cycloheximide cs, Shiga inhibitor)
CCOC(=O)c1c(NC(=O)C2COc3ccccc3O2)sc(C)c1C (stereo not given)	Pf growth 48h 5.86µM
Nc1nonc1-n1nnc(C(=O)N/N=C/c2cccc(Cl)c2)c1CN1CCCCCC1	none (no result: Pf growth 96h, Cycloheximide cs, Pf growth 48h, Shiga inhibitor)
O=C(NCc1ccccc1Cl)C1CCN(S(=O)(=O)c2ccc(N3CCCC3=O)cc2)CC1	Pf growth 96h 9.3µM, Pf growth 48h inconclusive
COc1ccc(CN(C)[C@H]2C[C@H]3c4[nH]c5ccccc5c4CCN3C[C@H]2[C@H](C)O)cc1	none (no result: Pf growth 96h, Cycloheximide cs, Pf growth 48h, Shiga inhibitor)
CCOC(=O)C1CCN(C(=O)c2nn(-c3ccc(C)cc3)c(=O)c3c2c2ccccc2n3C)CC1	none (no result: Pf growth 96h, Cycloheximide cs, Pf growth 48h, Shiga inhibitor)
CC(=O)Nc1ccc2oc(C)nc2c1	Pf growth 48h inconclusive
O=C(Nc1ccc(COc2ccccc2)cc1)Nc1cccc(C(=O)O)c1	Cycloheximide cs 17.2 (no result: Pf growth 48h)
CC(C)=CC(=O)Nc1nnc(C)s1	Cycloheximide cs 16, Shiga inhibitor 25
O=C(N/N=C/c1cccc(O)c1)NC1CCCCC1	Shiga inhibitor 89
COc1ccc(-c2cccc(C(=O)Nc3ccc(OC)c(OC)c3)c2)cc1	Pf growth 96h inconclusive
CCOc1ccc(S(=O)(=O)Nc2cc(S(=O)(=O)N(CC)CC)ccc2N2CCCC2)cc1	HCMV antiviral inconclusive, Pf growth 96h 1.31µM, Pf growth 48h 7.38µM
N[C@@H]1C(O)OC(CO)C(O)C1O (stereo not given in full)	none (no result: HCMV antiviral, Cycloheximide cs, Shiga inhibitor)
CCC(=O)Nc1nnc(CSCc2ccc(F)cc2)s1	Pf growth 96h 0.928µM (no result: Pf growth 48h)
O=S(=O)(Nc1cccc(-c2cn3cccnc3n2)c1)c1ccc(-c2ccccc2)cc1	HCMV antiviral -76.7
O=[N+]([O-])c1cccc2cn[nH]c12	none
COc1ccc(Cn2c(O)cc(=O)[nH]c2=O)cc1	HCMV antiviral -88
O=C(CSc1nc(N2CCOCC2)nc(N2CCOCC2)n1)Nc1ccc(Cl)cc1Cl	Pf growth 96h inconclusive, Pf growth 48h inconclusive
COc1cccc(-c2csc(N3CCN(C(=S)Nc4ccc(Cl)cc4)CC3)n2)c1	Pf growth 96h 10.4µM, Cycloheximide cs 23.6, Pf growth 48h inconclusive, Shiga inhibitor 74.6
CCOc1ccc(S(=O)(=O)N2CCC(C(=O)N3CCc4ccccc4C3)CC2)cc1	HCMV antiviral inconclusive, Pf growth 96h 2.9µM, Pf growth 48h inconclusive
O=C(C[C@@H]1CC[C@@H]2[C@H](COC[C@H](O)CN2CCC(F)(F)F)O1)NCc1ccc2c(c1)OCO2	none (no result: Pf growth 96h, Cycloheximide cs, Pf growth 48h, Shiga inhibitor)
COC(=O)C1=C(C(=O)OC)[C@@H]2N(C)c3ccccc3[C@@]23C[C@@H](CO)N(C(=O)NCCBr)C3=N1	Pf growth 96h inconclusive, Pf growth 48h 9.28µM
Cc1ccc2cc(C(c3nnnn3CC3CCCO3)N3CCc4ccccc4C3)c(=O)[nH]c2c1 (stereo not given)	Pf growth 48h inconclusive
O=c1[nH]c2c(c(=O)[nH]1)CCC2	none
CN1CCc2cccc3c2[C@@H]1Cc1ccc(O)c(O)c1-3	Pf growth 96h 2.62µM, Pf growth 48h 2.62µM (no result: HCMV antiviral)
CCOC(=O)c1ccc(N/C=C2\CCCCC2=O)cc1	Cycloheximide cs 25, Shiga inhibitor 48 (no result: Pf growth 96h, Pf growth 48h)
Cc1csc(NC(=O)c2ccc(OCC3CCCO3)cc2)n1 (stereo not given)	Cycloheximide cs 14.3
COc1ccc(/C=N/NC(=O)c2ccc(COc3cccc4cccnc34)cc2)cc1O	HCMV antiviral inconclusive, Pf growth 96h inconclusive, Cycloheximide cs 12.5, Pf growth 48h inconclusive, Shiga inhibitor 31.9
CCOC(=O)c1c(NC(=O)CSc2nc3ccc(OC)cc3[nH]2)sc2c1CC(C)(C)NC2(C)C	Pf growth 96h 5.9µM, Pf growth 48h inconclusive (no result: Cycloheximide cs, Shiga inhibitor)
Cc1ccc(CNC(=O)C2CCC(=O)N(CCc3ccc(Cl)cc3)C2)s1 (stereo not given)	Pf growth 96h inconclusive (no result: HCMV antiviral)
COC(C(=O)Nc1ccc(S(=O)(=O)Nc2cccc3ccccc23)cc1)c1ccccc1 (stereo not given)	HCMV antiviral -88
O=C(COc1ccccc1F)Nc1ccc(N2CCOCC2)cc1N1CCOCC1	Pf growth 48h inconclusive (no result: Cycloheximide cs, Shiga inhibitor)
CCN(CC)CCn1c(NS(=O)(=O)c2ccc(C)cc2)nc2ccccc21	Pf growth 96h 10µM (no result: Cycloheximide cs, Shiga inhibitor)
NC(=O)CN1CCN(Cc2ccc3c(c2)OCO3)CC1	Pf growth 96h 12µM (no result: Shiga inhibitor)
Cc1nn(Cc2ccccc2)c(N)c1C#N	Pf growth 96h 11.7µM
CC(C)(C)C(=O)Nc1ccc(-c2csnn2)cc1	Cycloheximide cs 50, Shiga inhibitor 44
CCCS(=O)(=O)NC(=O)C1(C)CCCN(C(=O)c2cccnc2Oc2ccccc2)C1 (stereo not given)	none (no result: Pf growth 96h, Cycloheximide cs, Pf growth 48h, Shiga inhibitor)
O=C(Nc1ccc(N2CCN(C(=O)c3cccs3)CC2)cc1)c1cccnc1	Pf growth 96h 2.9µM, Pf growth 48h inconclusive
Cc1cc(-c2nn(-c3ccccc3F)cc2CN2CCN(c3ccncc3)CC2)c(C)s1	Pf growth 96h inconclusive, Pf growth 48h 4.1µM
Nc1ncncc1-c1ccc([N+](=O)[O-])cc1	HCMV antiviral inconclusive
CC(C(=O)N1CCc2ccccc21)N1CCN(S(=O)(=O)c2cccc(C(F)(F)F)c2)CC1 (stereo not given)	Pf growth 96h 13.1µM, Pf growth 48h 11.7µM (no result: Cycloheximide cs, Shiga inhibitor)
O=C(COC(=O)/C=C/c1ccccc1[N+](=O)[O-])NC1CC1	none
CCN(C(=O)CSc1nnc(CNc2cccc(OC)c2)n1C1CCCCC1)C1CCS(=O)(=O)C1 (stereo not given)	Pf growth 96h 4.1µM, Pf growth 48h inconclusive
O=C(CCNC(=O)c1ccco1)Nc1ccc(SC(F)F)cc1	none
COC(=O)[C@]1(CC(C)C)N[C@H](c2ccc(-c3cccc(Cl)c3)cc2)[C@@H]2C(=O)N(C)C(=O)[C@@H]21	Pf growth 96h 1.3µM, Pf growth 48h 2.6µM (no result: Cycloheximide cs, Shiga inhibitor)
Cc1cc(C)nc(NC(=S)Nc2cccc(F)c2)c1	Pf growth 48h inconclusive
Cc1cn(CC(=O)NCCc2ccccn2)c(=O)[nH]c1=O	none (no result: Pf growth 96h, Cycloheximide cs, Pf growth 48h, Shiga inhibitor)
CCOc1ccc(C2c3[nH]c4ccccc4c3C[C@H]3C(=O)N(C4CCN(Cc5ccccc5)CC4)CC(=O)N23)cc1OC (stereo not given in full)	Pf growth 96h inconclusive
CCOC(=O)C1CCCN(C(=O)c2ccc3nc(-c4cccc(OC)c4)oc3c2)C1 (stereo not given)	Pf growth 96h inconclusive, Cycloheximide cs 31.6, Shiga inhibitor 72.0
CCOc1ccc2nc(NC(=O)c3ccc(OCC4CCCO4)cc3)sc2c1 (stereo not given)	HCMV antiviral inconclusive, Pf growth 96h inconclusive, Cycloheximide cs 34.6, Pf growth 48h 8.28µM, Shiga inhibitor 35.8
O=[N+]([O-])c1ccc(/C=N/Nc2nc3ccccc3o2)cc1	Pf growth 96h 9.3µM, Cycloheximide cs 31, Shiga inhibitor 48
Clc1ccc(-c2c[n+](Cc3ccc(Cl)c(Cl)c3)c3n2CCC3)cc1	Pf growth 96h inconclusive, Pf growth 48h inconclusive (no result: HCMV antiviral)
CCC(=O)N(C)CCc1cc2c(c(OC)c1/C=N/NC(=O)[C@H]1C[C@@H]1c1ccccc1)OCO2	HCMV antiviral inconclusive, Pf growth 96h inconclusive, Pf growth 48h inconclusive
CCCn1nnc(NC(=O)COc2ccc(Cl)cc2)n1	none
COc1ccccc1C(=O)NCCOc1ccc(C)c(C)c1	Cycloheximide cs 25, Pf growth 48h inconclusive, Shiga inhibitor 39
Cc1ccc(S(=O)(=O)c2nc(S(C)(=O)=O)sc2N2CCC(C(N)=O)CC2)cc1	Pf growth 96h 8.3µM, Pf growth 48h inconclusive
O=C(COC(=O)/C=C/c1ccccc1[N+](=O)[O-])Nc1ccc(OC(F)F)cc1	none
